Test results: PubChem BioAssay AID493004 (Broad Institute, 2010)
Out of some 2,300 compounds screened, fewer than 10 were called active.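 Rule for the calls: active = Signal drops as the depositor expects, and the fitted half-maximal dose is no more than ten times the top valid tested dose; inconclusive = Poor fit, or a flat curve whose signal drops by 30% to 70%; inactive = the rest.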 A selection follows.

Test: Mot1-301 yeast growth enhancement – whole organism, S. cerevisiae, ATP luminescence, cherry-picked samples, SUMO pathway inhibitor project, dose response (AID 493004);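 note: more negative values mean stronger growth rescue toward the control strain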
Settings: S. cerevisiae Mot1-301 galactose growth, 24 h, -100 = growth of slx-deleted rescue strain; series mostly up to 42 µM

outcome, inactive:
COc1cc(C(=O)OCC(=O)NC(C)CCc2ccccc2)cc(OC)c1OC (stereo not given)
O=C(NCc1ccccc1Cl)C(=O)NCC1CCCN1S(=O)(=O)c1cccs1 (stereo not given)
COc1cccc(NC(=O)c2nn(C34CC5CC(CC(C5)C3)C4)cc2[N+](=O)[O-])c1
CC(C)n1c(O)c(N=Nc2ccccn2)c2ccccc21
CCCCC1=CC2=CC(=O)C(C)(OC(=O)CC)C(=O)C2=CN1CCCOC(C)C (stereo not given)
Cc1ccc(Nc2cc(C)nc3c(C)ccc([N+](=O)[O-])c23)cc1
CCC1(CC)NC(=O)N(CC(=O)OCC(=O)NC(=O)c2ccccc2)C1=O
CCN1CCCC1CNC(=O)Cn1cnc2ccc(S(=O)(=O)N3CCC(C)CC3)cc2c1=O (stereo not given)
CN(C)/C(CN1CCCCC1)=C1\N=C(c2ccccc2)OC1=O
COC(=O)c1sccc1NC(=O)CC1C(=O)NCCN1C(=O)Nc1ccc(F)cc1F (stereo not given)
COc1cc(NC(=O)C2=CC(c3ccco3)=NS(=O)(=O)N2C)cc(OC)c1OC
CN(C)C(=O)c1coc2nc3ccccc3nc12
O=C(Nc1nccs1)C1CCN(S(=O)(=O)c2ccc(Cl)c(C(F)(F)F)c2)CC1
Cc1cccc(-[n+]2c(-c3cccc(Br)c3)[nH]c3nc4ccccc4nc32)c1
COCCCN1C(=O)c2ccc(C(=O)Nc3ccc(OC)cc3OC)cc2C1=O
COc1ccc(/C=C(\C#N)C(=O)NCCCn2ccnc2)cc1
Cn1c(C(=O)NCCc2ccsc2)cc2c(=O)n(C)c3ccccc3c21
CN(NC(=O)c1ccccc1F)c1nc(C(F)(F)F)nc2ccccc12
Cc1cc(C)c2c(Cn3ccnc3)cc(=O)oc2c1
COc1ccc(-c2cn(-c3ccc(C)cc3)c(=O)n2CC(=O)Nc2ccc(OC)c(OC)c2)cc1
O=C1CCC(=O)N1CCOP1(=O)COc2ccccc2OC1
CCOc1ccc(C(C(=O)NC2CCCC2)N(C(=O)c2snc(C(N)=O)c2N)C2CCCC2)cc1 (stereo not given)
Cc1ccc(O)c(CNc2nc3ccccc3n2C)c1
NC(=O)c1cc(S(=O)(=O)N2CCCC2)ccc1OCc1ccc(F)cc1
COc1ccccc1CSc1ncc(-c2ccc([N+](=O)[O-])cc2)[nH]1
O=C(CP(=O)(c1ccccc1)c1ccccc1)N1CCOCC1
N#CC1=C(N)Oc2n[nH]c(CSc3ccccc3)c2C12C(=O)Nc1ccccc12 (stereo not given)
COc1ccc(OC)c2c(N)c(C#N)c(C(F)(F)C(F)(F)F)nc12
COCCNC(=O)C(c1ccc(C)cc1)N(C(=O)CCC(=O)Nc1ccccn1)c1cccc(C)c1 (stereo not given)
CC(C)c1cc(C(=O)N/N=C/C(Br)=C/c2ccccc2)n[nH]1
CCCc1cc(=S)n2c([nH]c3ccccc32)c1C#N
CCOc1ccc(Cn2c(SCCCCC#N)nc3c2c(=O)n(C)c(=O)n3C)cc1OCC
COc1cccc(-n2c(SCC(=O)NC3CCCCC3)nc3n[nH]c(C)c3c2=N)c1
Cc1ccc(C)c(S(=O)(=O)n2cnc3ccccc32)c1
COc1ccc(C(=O)OCC(=O)c2ccc(C)c(S(=O)(=O)N3CCOCC3)c2)cc1OC
Cc1cccc(N(C(=O)c2ccc(CN3CCOCC3)o2)C(C(=O)NC2CCCCC2)c2ccc(F)cc2)c1 (stereo not given)
O=C(NC1CCCCC1)c1ccc2c(=O)n(CC3CCCO3)c(=O)[nH]c2c1 (stereo not given)
CCOCCCNCc1ccc(OCc2ccc(F)cc2)c(OC)c1
COc1cccc(CN(C)CC2CCCN(CCc3ccc(Cl)cc3)C2)c1OC (stereo not given)
COc1cccc(OC)c1C(=O)Nc1ccc2c(c1)n(C)c(=O)n2C
COC(=O)/C=C\C(=O)Nc1cccc([N+](=O)[O-])c1
CC(C)Cc1nc(N2CCOCC2)c(C#N)c2c1CCC2
COc1ccc(-c2[nH]nc3c2C(c2ccncc2)C(C#N)=C(N)O3)cc1 (stereo not given)
COc1cc(CN2CCNC(=O)C2CC(=O)NCCc2ncccc2C)cc(OC)c1 (stereo not given)
CC(C)CCNC(=O)Cn1c(=O)oc2cc(S(=O)(=O)N3CC(C)CC(C)C3)ccc21 (stereo not given)
CCc1cc2c(=O)c(-c3ccc(F)cc3)c(C(F)(F)F)oc2cc1OCC(=O)O
CCc1c(C)nc(N2CCN(Cc3ccccc3)CC2)[nH]c1=O
Cc1cc(C)c(OCC(=O)N/N=C/c2ccco2)c(C)c1
CC1=NC2(CCCc3c2no[n+]3[O-])N(O)C1(C)C (stereo not given)
CCCCC(=O)N/N=C(\C)CC(=O)Nc1cc(Cl)ccc1OC
CC(NC(=O)c1ccc(Cl)cc1)C(=O)N1CCCCC1 (stereo not given)
CCc1ccccc1NC1c2ccccc2C(=O)N1c1cccnc1 (stereo not given)
COc1ccccc1N1CCN(C(=O)C(=O)N/N=C/c2ccccc2F)CC1
N#CC1=C(N)OC2=C(C(=O)CCC2)C1C1CC=CCC1 (stereo not given)
Cc1cc(C)c2nc(-c3cccnc3)cc(C(=O)Nc3ccc(S(=O)(=O)Nc4onc(C)c4C)cc3)c2c1
CSc1nc2ccc(NC(=O)c3c(F)cccc3F)cc2s1
COc1ccccc1/C=C/C(=O)NC(=S)N1CCOCC1
CCCCNC(=O)c1ccccc1NC(=O)C1=C(C)OCCS1
C=CCC(NCCCO)c1cccc(OC)c1OC (stereo not given)
O=C(OC1CCOC1=O)c1cccc(S(=O)(=O)Nc2ccc(F)cc2)c1 (stereo not given)
CCOC(=O)C1(Cc2cccc(OC)c2)CCCN(S(=O)(=O)c2cccnc2)C1 (stereo not given)
Cc1ccc(S(=O)(=O)N2[C@@H](c3ccc(Br)cc3)C(C(=O)O)=C[C@H]2CC2CCCC2)cc1
CCN(CC)C(=O)CSC(Nc1cccc(F)c1)=C(C#N)C#N
Cc1ccc(NC(=O)Nc2cccc(C(F)(F)F)c2)nc1
O=C(NCC(=O)N(c1ccccc1)C(C(=O)NCC1CCCO1)c1ccccc1)c1cccs1 (stereo not given)
O=C(CSCc1ccc(Cl)cc1)N1CCCCC1
O=C1CC(c2ccccc2)C(=O)N1c1cccc(O)c1 (stereo not given)
Cc1nn(CCOc2ccccc2)c(=O)n1-c1ccccc1F
Oc1c(Cl)cc(Cl)c(Cl)c1Cc1c(O)c(Cl)cc(Cl)c1Cl
CC(Oc1ccccc1[N+](=O)[O-])C(=O)N/N=C/c1ccoc1 (stereo not given)
